# Screens (PubChem BioAssay)
# Six1-Eya2 blk = Six1/Eya2 interaction inhibition; activity change, % (concentration not given with the values); AlphaScreen GST-Six1/His-Eya2 binding, biochemical; hits give low values; 0.56% of 360,000 active; Q15475+O00167; in the data active = activity change below about -65%; inconclusive = mostly about -30% to -63%
#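 GST-Six1 + His-Eya2 (5X stock: 250/500 nM); Tris pH 8.0, 300 mM NaCl, 0.05% BSA, 0.02% Tween 20; GSH donor/Ni acceptor beads; 1 h 37 °C dark; AlphaScreen readout.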
# JMJD2A Tudor inh = blocks the human JMJD2A Tudor domain; Potency, µM (doses to about 114 µM), usual class: inhibitors; 4.4% of 390,000 active; AlphaScreen JMJD2A-Tudor / H3K4me3 peptide binding; O75164; also: nearly all actives have a fitted effect of over 50% in size
# Target sequence (O75164 whole entry, looked up, the tested form may be a part): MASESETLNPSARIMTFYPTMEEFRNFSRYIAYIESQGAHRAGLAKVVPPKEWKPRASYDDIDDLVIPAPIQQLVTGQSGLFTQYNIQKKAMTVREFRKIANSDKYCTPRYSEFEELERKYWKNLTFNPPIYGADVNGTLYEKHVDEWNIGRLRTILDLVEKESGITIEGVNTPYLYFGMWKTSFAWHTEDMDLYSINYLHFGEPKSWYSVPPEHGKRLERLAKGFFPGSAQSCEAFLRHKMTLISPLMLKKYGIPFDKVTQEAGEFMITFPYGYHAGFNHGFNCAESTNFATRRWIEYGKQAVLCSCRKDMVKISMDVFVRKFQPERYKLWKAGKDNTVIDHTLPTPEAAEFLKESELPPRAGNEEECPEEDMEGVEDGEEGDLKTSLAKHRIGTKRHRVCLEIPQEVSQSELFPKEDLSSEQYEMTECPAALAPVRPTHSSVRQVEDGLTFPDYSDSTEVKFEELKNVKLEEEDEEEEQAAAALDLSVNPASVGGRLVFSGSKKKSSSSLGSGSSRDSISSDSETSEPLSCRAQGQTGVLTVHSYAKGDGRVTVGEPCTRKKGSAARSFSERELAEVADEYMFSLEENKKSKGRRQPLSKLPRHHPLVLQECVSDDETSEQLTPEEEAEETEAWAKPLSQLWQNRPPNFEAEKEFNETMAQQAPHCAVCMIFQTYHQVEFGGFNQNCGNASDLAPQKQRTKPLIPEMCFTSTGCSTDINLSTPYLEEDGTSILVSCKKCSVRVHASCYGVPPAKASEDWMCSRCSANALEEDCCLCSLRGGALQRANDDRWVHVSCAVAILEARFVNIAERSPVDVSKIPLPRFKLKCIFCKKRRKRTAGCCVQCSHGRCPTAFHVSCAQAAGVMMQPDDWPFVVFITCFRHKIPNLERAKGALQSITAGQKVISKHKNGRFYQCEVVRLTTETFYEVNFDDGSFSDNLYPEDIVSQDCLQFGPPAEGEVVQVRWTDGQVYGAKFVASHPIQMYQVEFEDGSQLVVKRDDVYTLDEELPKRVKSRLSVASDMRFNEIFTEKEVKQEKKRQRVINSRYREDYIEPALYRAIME
# CtBP-E1A blk = CtBP/E1A binding inhibition; AlphaScreen GST-E1A/His-CtBP binding, 1536-well; hits give low values; activity change, % (test concentration not listed); 0.49% of 340,000 active; in the data active = activity change below about -65%; inconclusive = mostly about -30% to -63%
#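 Protein mix (5X: 125 nM each GST-E1A, His-CtBP) was incubated with pinned compound 2 h at 37 deg C in dark, in 50 mM Tris pH 8.0 buffer with 300 mM NaCl. Glutathione donor and nickel acceptor beads followed; AlphaScreen signal read after 1 h.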
# BAZ2B block = blocks human BAZ2B; Q9UIF8; AlphaScreen BAZ2B-H3K14Ac peptide displacement; Potency, µM (highest dose often 114 µM), actives largely listed as inhibitors; 4.4% of 360,000 active; AID 504333; also: nearly all actives have a fitted effect of over 60% in size
#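 Multi-concentration screen (max 110 uM) measuring displacement of acetylated histone H3 peptide from BAZ2B by AlphaScreen, using 50 nM protein, 50 nM peptide and 10 ug/mL streptavidin donor plus Ni-chelate acceptor beads.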
# G9a inh = inhibitors of human histone lysine methyltransferase G9a; 8.8% of 350,000 active; Q96KQ7; G9a H3K9 monomethylation, AlphaScreen, 2 h; Potency, µM (highest dose often 102 µM), hits mostly inhibitors; AID 504332; also: nearly all actives have a fitted effect of over 75% in size
#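 AlphaScreen detection with an anti-monomethyl H3K9 antibody quantified product after a 2 h room-temperature reaction containing 500 nM biotinylated H3K9 peptide, 20 µM SAM and 20 nM enzyme, which had been preincubated 15 min with compound.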
# HP1b chromo inh = blocks HP1-beta chromodomain binding to methylated histone tails | AlphaScreen HP1-beta / biotin-H3K9me3 peptide binding | Potency, µM (highest dose often 114 µM), hits mostly inhibitors | 0.56% of 390,000 active | AID 540317; also: nearly all actives have a fitted effect of over 70% in size
#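 AlphaScreen: HP1-beta (50 nM) preformed 30 min with biotin-H3(1-18)K9me3 peptide (50 nM) in PBS pH 7.4, 0.01% Tween-20. Compound added for 30 min at RT, then streptavidin donor/nickel chelate acceptor beads (10 ug/mL) for 30 min.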
# Hits are given with their value; i = inactive; ? = inconclusive; nt = not tested or not shown; ! = repeats disagree; [ ] = remark or other dose. An excerpt weighted towards active compounds, which were near 10% of everything screened. Unless noted, calls follow the shape of the dose curve; as a rule, active = well fitted inhibition curve with a large enough effect; inconclusive = small, poorly fitted or top-dose-only effect; inactive = no such curve, though single readings can be large or run the other way.
SMILES,Six1-Eya2 blk,JMJD2A Tudor inh,CtBP-E1A blk,BAZ2B block,G9a inh,HP1b chromo inh
OCC1(Cc2ccccc2)CCCN(Cc2ccc(-c3ccco3)cc2)C1 (centres undefined),i,?,i,45µM,nt,i
CCCC1=Nc2cc(C(=O)N3CCN(c4ccccn4)CC3)ccc2Sc2ccc(C)cc21,i,?,i,?,15.8µM,i
COc1ccc(-c2cn3cc(C)ccc3n2)cc1OC,i,i,i,i,i[12.7 µM],i
CCC(Sc1nc2ccccc2c2nc(-c3ccccc3)nn12)C(=O)Nc1cccc(OC)c1 (centres undefined),nt,i,nt,i,i,i
O=C(Nc1nc(NC(=O)c2ccco2)n(-c2ccccc2)n1)c1ccccc1,?,i,?,44.7µM,i[12.7 µM],i
O=C(O)c1ccc(N2C(=O)c3ccccc3C2=O)cc1[N+](=O)[O-],i,nt,i,nt,nt,nt
COc1cccc(-c2nccc(NCc3ccc(OC)cc3OC)n2)c1,nt,nt,nt,nt,i[0.501 µM],nt
CCc1ccc(NC(=O)c2ccc3c(O)c(S(=O)(=O)c4ccc(Cl)cc4)c(=O)[nH]c3c2)cc1,nt,i,nt,i,i,i
CN1CC=C2C(C#N)=C(N)C(C#N)(C#N)C(c3ccsc3)C2C1 (centres undefined),i,i[11.4 µM],i,i,nt,i
COCCNC(=S)Nc1ccccn1,i,i,i,i,nt,i
CC1=C(C(=O)Nc2ccc(C)cc2C)C(c2cccs2)n2nc(SCc3ccc(Cl)cc3)nc2N1 (centres undefined),nt,i,nt,i,i,i
O=C(N/N=C/c1cc(Br)ccc1O)c1cccc(N2CCCC2=O)c1,-78,i,-67,i,i,i
CCCN(CC(=O)Nc1ccc(F)c(F)c1F)C(=O)Cn1c(=O)cnc2ccccc21,i,i,i,i,i[0.501 µM],i
CCN(CCO)c1ccc(-n2c(N)c(C(=O)OC)c3nc4ccccc4nc32)cc1,i,79.4µM,i,?,35.5µM,i
Cc1ccc(C)c(C2=NNC(=NCc3ccccc3)SC2)c1,i,i,i,i,35µM,i
COC(=O)CSC1=C(C#N)C(c2cccc(OC)c2)CC(=O)N1 (centres undefined),i,i,i,i,71µM,i
Cc1cc(C(=O)CSc2nnnn2-c2ccc(O)cc2)c(C)n1C,i,45µM,i,i,?,?
CCOc1ccc(-n2nnnc2SCC(=O)NNC(=O)c2ccco2)cc1,i,22µM,i,i,nt,i
Cc1ccc(CNC(=O)CN(c2cccc(C)c2C)S(=O)(=O)c2ccccc2)cc1,nt,i,nt,i,i,i
COc1cc2c(cc1OC)-c1cc(NC3CCCCC3)nc(=O)n1CC2,-65,i,-66,i,?,i
COc1ccc(C(=O)N2CCC3(CCCN(C(=O)Nc4cccc(F)c4)C3)CC2)cc1,nt,nt,nt,nt,i[12.7 µM],nt
CC1(C(=O)NS(=O)(=O)c2ccc(Br)cc2)CCN1C(=O)c1cccc(F)c1 (centres undefined),i,nt,i,nt,nt,nt
COc1ccc(-c2nc(SCc3cc(=O)c4cc(C)ccc4[nH]3)n[nH]2)cc1,nt,i,nt,i,i,i
COc1ccccc1NC(=O)CSc1ccc2nnc(-c3cccnc3)n2n1,-70.2,i,-76.9,i,i,i
Cc1cc(-c2n[nH]c(=S)n2/N=C/c2ccc(Cl)c([N+](=O)[O-])c2)n[nH]1,i,40µM,i,?,1.4µM,i
SMILES,Six1-Eya2 blk,JMJD2A Tudor inh,CtBP-E1A blk,BAZ2B block,G9a inh,HP1b chromo inh
CCCc1nc2c3ccccc3ccn2c1Cc1ccc(OC)cc1C,i,nt,i,nt,nt,nt
CCOc1ccc(NC(=O)CSc2nc3c(oc4ccccc43)c(=O)n2CCOC)cc1,nt,i,nt,i,i,i
Nc1nccc(/C=C/c2ccc(Cl)cc2)n1,i,i,i,i,i,i
N#CC1=C(N)Oc2c(ccc3ccccc23)C1c1ccsc1 (centres undefined),i,i,i,i,45µM,i
O=[N+]([O-])c1ccc(CSc2nc3ccccc3[nH]2)cc1,i,i,i,i,28.2µM,i
O=S(=O)(c1ccccc1)c1nc(Nc2cccc(O)c2)sc1Cl,i,i,i,?,?,i
O=C(O)c1cccc(-n2cccc2/C=C2/NC(=O)N(Cc3ccccc3F)C2=O)c1,i,i[11.4 µM],i,50µM,45µM,i
Clc1ccc2c(N/N=C/c3cccc(Br)c3)ccnc2c1,i,i,i,i,i,i
Brc1ccc(-c2nc3ncccn3c2NC2CCCCC2)o1,i,i,i,i,10µM,?
CSc1ccccc1C(=O)NCCCn1ccnc1,i,i,i,?,i,i
CCc1ccc2nc(NC(=O)Cn3cnc4ccccc4c3=O)sc2c1,i,i,i,i,?,i
O=C1COc2ccc(-c3n[nH]c(=O)c4ccccc34)cc2N1,i,i,i,i,i[12.7 µM],i
Cc1ccc2[nH]c(=O)c3cc(C(=O)N(C)c4ccc(Br)cc4)sc3c2c1,nt,i,nt,i,i,i
Cc1cccc(N2CCN(C(=O)Cn3ncc4c3-c3cc(C)ccc3OC4)CC2C)c1 (centres undefined),nt,?,nt,32µM,?,i
COc1ccc(S(=O)(=O)CCC(=O)Nc2cccc(OC)c2)cc1,nt,nt,nt,i,i,nt
Cc1ccc(C(C)C)c(OCC(=O)Nc2cc(-c3nc4ccccc4[nH]3)ccc2C)c1,nt,i,nt,i,i,i
COc1cccc(N2CCN(c3ncc4c(n3)CCN(Cc3ccc(Br)cc3)C4)CC2)c1,nt,56µM,nt,22µM,i[12.7 µM],i
Cn1c(SCC(=O)Nc2nccs2)nnc1-c1ccncc1,i,?,i,i,i[2.33 µM],i
Cc1ccccc1C(=O)/C(C#N)=N/Nc1c(C)n(C)n(-c2ccccc2)c1=O,-68,50µM,-70,50µM,i,i
CC(/C=C1\N=C(SCc2ccccc2Cl)SC1=O)=C\c1ccccc1,i,56µM,i,?,i,?
Cn1ccnc1SCC(=O)c1ccc(Br)cc1,i,?,i,?,50µM,i
COc1ccc(OC)c(-c2nc(Nc3ccccc3C)sc2CC(=O)O)c1,nt,i,nt,i,?,i
O=c1cc(N2CCN(Cc3ccccc3)CC2)[nH]c(=O)n1-c1cccc(C(F)(F)F)c1,i,i,i,i,i,i
O=C1OC(c2ccc(Cl)cc2)=C/C1=C/c1cccnc1,i,i,i,i,56µM,i
CCOC(=O)c1c(C)c(-c2ccccc2)n(CC(=O)N2CCCC2)c1C,i,i,i,i,i,i
COc1cccc2c(=O)c(C(=O)O)c[nH]c12,i,79µM,i,?,22µM,i
Cc1c(N/N=C(\C#N)C(=O)c2ccccc2)c(=O)n(-c2ccccc2)n1C,-86,56µM,?,32µM,?,i
CCOC(=O)c1c(-c2ccc(C)o2)csc1NC(=O)CN1CCCCC1,i,i,i,?,40µM,i
COc1ccccc1N=C1SCC(=O)N1c1ccccc1OC,i,i,i,i,28µM,?
